The text below walks through data of PubChem BioAssay (NCATS).

Each structure is given as a SMILES string. Results filed as inconclusive are left out. A number with no mark means an inactive call. Calls of active or inactive are those of the source. Calls follow the shape of the dose curve; as a rule, active = well fitted curve in the direction sought with a large enough effect; inconclusive = small, poorly fitted or top-dose-only effect, or another doubt; inactive = no such curve, though single readings can be large; an effect the other way counts as inactive or inconclusive.

For assay [1], the system named is HaCat. Kind of assay: Cytotoxic Profiling of Annotated Libraries Using Quantitative High-Throughput Screening (AID 1296008). Also: nearly all actives have a fitted effect of over 60% in size. Also: potency is read from the fitted curve at half-maximal effect. As to max response: % is scaled to controls: 0 for no effect and ±100 for the full control effect. As to conditions: Five cell lines viability, CellTiter-Glo ATP luminescence, 48-72 h; max response: hits give low values. The essentials:
(§1)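 Cytotoxicity was measured as CellTiter-Glo ATP luminescence, read after 10 min at room temperature. Compound treatment of the cells lasted 48 or 72 hr at 37 degrees Celsius in a qHTS format.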
For orientation: In ATP-based viability assays light output follows the ATP content of the culture.

For assay [2], the system named is KB-3-1. Described as above. As to conditions: Five cell lines viability, CellTiter-Glo ATP luminescence, 48-72 h; max response: hits give low values. The essentials: as §1
Assay [3] concerns HACAT. Nature of the assay: qHTS assay to identify novel small-molecules to repurpose for Merkel cell carcinoma treatment (AID 1296009). Also: nearly all actives have a fitted effect of over 60% in size. Also: potency is read from the fitted curve at half-maximal effect. As to conditions: MCC and control cell lines, CellTiter-Glo viability, 72 h; at 44.8 µM (top of the series) unless noted. The essentials:
(§2)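 Cell viability, measured as CellTiter-Glo luminescence, was normalized between DMSO and no-cell wells. The cells had been exposed to 8- or 11-point compound dilutions for 72 hr at 37 degree celsius.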
(Quantitative high-throughput screening tests each substance at several concentrations.)

In assay [4] the test system is MCC-13. The assay is described as above. As to conditions: MCC and control cell lines, CellTiter-Glo viability, 72 h; series mostly up to 46 µM. The essentials: as §2
Assay [5] has as its system MCC-26. The assay is described as above. As to conditions: MCC and control cell lines, CellTiter-Glo viability, 72 h; series mostly up to 46 µM. The procedure, abridged: as §2
The subject of assay [6] is MKL-1. The assay is described as above. As to conditions: MCC and control cell lines, CellTiter-Glo viability, 72 h; series mostly up to 46 µM. The essentials: as §2
Assay [7] concerns UISO. The description is as above. As to conditions: MCC and control cell lines, CellTiter-Glo viability, 72 h; series mostly up to 46 µM. The procedure, abridged:
as §2

Assay [8] deals with WaGa. Described as above. As to conditions: MCC and control cell lines, CellTiter-Glo viability, 72 h; series mostly up to 46 µM. The procedure, abridged: as §2
Assay [9] deals with NIH3T3. Kind of assay: Cytotoxic Profiling of Annotated Libraries Using Quantitative High-Throughput Screening (AID 1296008). Also: nearly all actives have a fitted effect of over 60% in size. Also: potency is read from the fitted curve at half-maximal effect. As to max response: % is scaled to controls: 0 for no effect and ±100 for the full control effect. As to conditions: Five cell lines viability, CellTiter-Glo ATP luminescence, 48-72 h; max response: hits give low values. The essentials: as §1
For assay [10], the system named is MKL-2. Nature of the assay: qHTS assay to identify novel small-molecules to repurpose for Merkel cell carcinoma treatment (AID 1296009). Also: nearly all actives have a fitted effect of over 60% in size. Also: potency is read from the fitted curve at half-maximal effect. As to conditions: MCC and control cell lines, CellTiter-Glo viability, 72 h; series mostly up to 46 µM. The essentials:
as §2

Assay [11] has as its system NIH3T3. The description is as above. As to conditions: MCC and control cell lines, CellTiter-Glo viability, 72 h; at 44.8 µM (top of the series) unless noted. The essentials:
as §2

The subject of assay [12] is HEK293. Kind of assay: Cytotoxic Profiling of Annotated Libraries Using Quantitative High-Throughput Screening (AID 1296008). Also: nearly all actives have a fitted effect of over 60% in size. Also: potency is read from the fitted curve at half-maximal effect. As to max response: % is scaled to controls: 0 for no effect and ±100 for the full control effect. As to conditions: Five cell lines viability, CellTiter-Glo ATP luminescence, 48-72 h; max response: hits give low values. The essentials:
as §1

In assay [13] the test system is TAB113. Kind of assay: qHTS profiling for inhibitors of Plasmodium falciparum proliferation (AID 504749). Also: nearly all actives have a fitted effect of over 60% in size. Also: potency is read from the fitted curve at half-maximal effect. As to conditions: P. falciparum in erythrocytes, SYBR Green DNA, 72 h; series mostly up to 28.7 µM. The essentials: (§3)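 SYBR Green fluorescence of parasite DNA, read after lysis and overnight dark incubation, measured growth over 72 h in erythrocyte culture at 0.3% parasitemia and 2.5% hematocrit. Data normalised to DMSO and 0.29 uM artemisinin, with plate-drift correction.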

The test system of assay [14] is TAB165. Described as above. As to conditions: P. falciparum in erythrocytes, SYBR Green DNA, 72 h; series mostly up to 28.7 µM. The essentials: as §3
Assay [15] relates to W2. The assay is described as above. As to conditions: P. falciparum in erythrocytes, SYBR Green DNA, 72 h; series mostly up to 28.7 µM. The essentials: as §3
The subject of assay [16] is C33A. Kind of assay: Primary qHTS to identify gynecologic anti-cancer compounds using libraries of approved drugs and bioactive compounds (AID 1345084). Also: % is scaled to controls: 0 for no effect and ±100 for the full control effect; nearly all actives have a fitted effect of over 55% in size. As to conditions: Gynecologic cancer cell panel viability, ATPlite luminescence, 48 h; series mostly up to 57.5 µM. The procedure, abridged:
(§4)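 Measured: luminescence after ATPlite addition (15 min, RT). Exposure: 48 h, 37 C, 5% CO2.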

The subject of assay [17] is CAOV3. The description is as above. As to conditions: Gynecologic cancer cell panel viability, ATPlite luminescence, 48 h; series mostly up to 57.5 µM. The essentials: as §4
For assay [18], the system named is CASKI. Described as above. As to conditions: Gynecologic cancer cell panel viability, ATPlite luminescence, 48 h; series mostly up to 57.5 µM. The essentials: as §4

With `c1ccc2c(Cc3c[nH]c4ccccc34)c[nH]c2c1`, the outcome in assay [1] and in [3] was inactive. Besides, the max response in [2] was -13.3%. In addition, the Potency result in assay [4], in [5], in assay [6] and in assay [8] was “inactive” in each case. In [7], the Potency was 0.469 µM (active).
With `C[C@H](NC(=O)C(=O)Nc1ccccc1C(C)(C)C)C(=O)N[C@@H](CC(=O)O)C(=O)COc1c(F)c(F)cc(F)c1F`, the compound was called inactive in assay [1], in assay [2], in [9], in [3] and in assay [11]. In addition, the Potency entry in assay [5] is “inactive”. The results for the Potency in assay [6] and in [10] were 20.9 µM (active) and 16.6 µM (active), respectively.
Take `O=C(N[C@@H](c1ccccc1)[C@@H]1CCCCN1)c1cccc(C(F)(F)F)c1Cl`: the max response in [1] is 4.43%; in [2] it was -7.93%; in [9], -0.909%. The Potency result in assay [4], in assay [6], in assay [10], in assay [7] and in assay [8] was “inactive” in each case.
As to `Clc1cc(Cl)cc(CNc2ncncc2-c2ccc3c(c2)OCO3)c1`, the Potency in [12] is 20.9 µM (active). In addition, the Potency result in assay [4], in assay [5] and in assay [10] was “inactive” throughout.
With `COc1ccc(Cc2nccc3cc(OC)c(OC)cc23)cc1OC`, the Potency entry in [13], in [14] and in assay [15] was “inactive” throughout.
In the case of `c1ccc2c(-c3cnn4cc(-c5ccc(N6CCNCC6)cc5)cnc34)ccnc2c1`, the Potency was 3.32 µM (active) in assay [2], 10.5 µM (active) in [4], 8.33 µM (active) in [5] and 2.96 µM (active) in assay [6]. Besides, the max response in assay [9] is -102%.
Consider `COCCCCC(=NOCCN)c1ccc(C(F)(F)F)cc1`, for which, in [15], the Potency was 2.69 µM (active).
Take `CC(=NNC(=S)N1CCC1)c1ccccn1`: the Potency is 0.0042 µM (active) in assay [12]; 0.0187 µM (active) in assay [9]; 0.0743 µM (active) in assay [4]; 0.418 µM (active) in assay [5]; 0.0033 µM (active) in assay [7]; 0.0007 µM (active) in assay [8]. Also, the Potency entry in assay [6] and in assay [10] was “inactive” each time.
`CC(C)OC(=O)CCCC=CC[C@@H]1[C@H](C=C[C@@H](O)COc2cccc(C(F)(F)F)c2)[C@H](O)C[C@@H]1O`: the Potency in assay [12] is 11.8 µM (active). Also, the Potency entry in assay [5] and in [6] was “inactive” in each case.
For `CO[C@H]1C=CO[C@@]2(C)Oc3c(C)c(O)c4c(O)c(c5c(c4c3C2=O)NC2(CCN(CC(C)C)CC2)N=5)=NC(=O)C(C)=CC=C[C@H](C)[C@H](O)[C@@H](C)[C@@H](O)[C@@H](C)[C@H](OC(C)=O)[C@H]1C`, the Potency entry in assay [16], in [17] and in assay [18] was “inactive” throughout.
As to `CNC(=O)c1ccccc1Sc1ccc2c(C=Cc3ccccn3)n[nH]c2c1`, the values for the Potency in assay [12], in assay [9] and in [8] were 14.8 µM (active), 3.72 µM (active) and 11.8 µM (active), respectively. Also, in assay [5], the Potency result was “inactive”.
Take `Oc1ccc(C2=Cc3ccc(O)cc3OC2)cc1`: the Potency is 9.35 µM (active) in assay [12]; 16.6 µM (active) in assay [2]; 10.5 µM (active) in assay [4]; 2.96 µM (active) in [6]; 2.35 µM (active) in assay [8].
For `CCCCCN(C)CCC(O)(P(=O)(O)O)P(=O)(O)O`, the Potency entry in assay [14], in assay [15], in assay [4], in assay [5], in assay [6] and in assay [10] was “inactive” in each case. In addition, the Potency result in [7] and in assay [8] was “inactive” each time. In addition, the outcome in assay [11] was inactive.
`C[C@]12CC[C@@H]3c4ccc(O)cc4C[C@@H](CCCCCCCCCS(=O)CCCC(F)(F)C(F)(F)F)[C@H]3[C@H]1CC[C@H]2O` (stereo partly specified): the max response was 0.837% in [1] and 4.81% in assay [2]. In addition, the result in [9] and in [11] was inactive. In addition, the Potency result in [4], in assay [5], in [6], in [10] and in assay [8] was “inactive” throughout.
Turning to `Cc1nnc(C(C)C)n1C1C[C@H]2CC[C@@H](C1)N2CC[C@H](NC(=O)C1CCC(F)(F)CC1)c1ccccc1` (stereo partly specified), the max response was 3.6% in assay [1] and 3.29% in assay [2]. In addition, the compound was called inactive in assay [9] and in assay [11]. Further, the Potency entry in [4], in assay [6], in assay [10], in [7] and in assay [8] was “inactive” each time.
Regarding `C=CCc1ccc(O)c(-c2ccc(O)c(CC=C)c2)c1`, in assay [12], the max response is -27.3%. Further, the Potency in assay [1] was 20.9 µM (active). Moreover, the Potency result in assay [4] and in assay [8] was “inactive” throughout.
Regarding `Nc1nc(F)nc2c1ncn2[C@@H]1O[C@H](COP(=O)(O)O)[C@@H](O)[C@H]1O`, the max response in assay [12] was -8.85%. Also, the compound was called inactive in [2]. Moreover, in assay [5], the Potency entry is “inactive”. Besides, the Potency in [7] is 13.2 µM (active); in assay [8], 14.8 µM (active).
